This note sets out measurements from PubChem BioAssay (Tox21).

Several values for one entry are separate records, joined by “and”; a condition that tells them apart may be missing. Identical values can stand only once. Unmarked numbers belong to inactive results. A call without a number means that no potency is given here. Activity calls are given as the source filed them. Calls follow the shape of the full dose curve.
Potency is read from the fitted curve at half-maximal effect.

The target in the test is Estrogen receptor (Homo sapiens) (UniProt P03372). Put plainly: qHTS assay to identify small molecule agonists of the estrogen receptor alpha (ER-alpha) signaling pathway (AID 743075).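 Also: HEK293 GripTite cells with ER-alpha and UAS-driven beta-lactamase reporter.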 The note with it: HEK293 ER-alpha-UAS-bla, beta-lactamase FRET ratio, 18 h; series mostly up to 70.1 µM; activation: at the top concentration. (qHTS replaces the single test concentration by a dilution series.)
Sequence of Estrogen receptor (Homo sapiens) (P03372 whole entry, looked up): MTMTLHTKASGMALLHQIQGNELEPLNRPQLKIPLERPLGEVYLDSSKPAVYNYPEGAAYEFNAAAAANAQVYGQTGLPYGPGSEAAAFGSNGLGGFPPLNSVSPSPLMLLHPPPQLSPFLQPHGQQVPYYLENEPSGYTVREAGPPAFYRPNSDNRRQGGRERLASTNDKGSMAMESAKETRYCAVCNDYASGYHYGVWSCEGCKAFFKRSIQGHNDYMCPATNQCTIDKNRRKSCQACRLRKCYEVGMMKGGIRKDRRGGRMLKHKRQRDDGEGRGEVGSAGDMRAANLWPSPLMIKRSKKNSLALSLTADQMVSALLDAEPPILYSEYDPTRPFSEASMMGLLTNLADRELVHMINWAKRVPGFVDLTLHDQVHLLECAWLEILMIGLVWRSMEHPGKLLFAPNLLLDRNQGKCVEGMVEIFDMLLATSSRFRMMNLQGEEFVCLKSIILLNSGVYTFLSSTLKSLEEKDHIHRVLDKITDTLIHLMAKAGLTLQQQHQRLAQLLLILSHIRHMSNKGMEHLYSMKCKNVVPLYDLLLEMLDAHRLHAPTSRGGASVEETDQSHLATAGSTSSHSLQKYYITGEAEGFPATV
Take `O=S1(=O)CCCO1`: the Potency entry is “inactive”. Regarding `CCOC(=O)C(C)Oc1ccc(Oc2cnc3cc(Cl)ccc3n2)cc1` (centres undefined), the Potency entry is “inactive”. The same measure, in the same setting: to `COC(=O)CC(=O)OC` belongs “inactive”. With `C=C[Si](OCCOC)(OCCOC)OCCOC`, the Potency entry is “inactive”. With `CN(C)/N=N/c1nc[nH]c1C(N)=O`, the Potency result is “inactive”.

For `c1ccc2c(c1)[nH]c1ccccc12`, the Potency result was “inactive”.

Take `CCCCCCC(C)O` (centres undefined): the Potency result was “inactive”.

Consider `CCC/C=C/C=O`, for which the Potency entry was “inactive”. Still for that read-out and setting: to `CCCCCCCCCCCCO` belongs “inactive”; to `CC(C)[N+](C)(CCOC(=O)C1c2ccccc2Oc2ccccc21)C(C)C`, “inactive”; to `C/C=C/C(=O)N(CC)c1ccccc1C`, “inactive”.

Turning to `COC(=O)c1ccc(C)cc1`, the “activation” value is -1.62%. As to `CCc1cccc2c3c([nH]c12)C(CC)(CC(=O)O)OCC3` (centres undefined), the Potency entry is “inactive”. Consider `CCCCCCCCCCCCCO`, for which the Potency result is “inactive”. Still for that read-out and setting: to `CC(C)=CCO` belongs “inactive”.

As to `CC(=O)Oc1c(C)c(C)c2c(c1C)CC[C@@](C)(CCC[C@H](C)CCC[C@H](C)CCCC(C)C)O2`, the Potency result was “inactive”. Same read-out and setting: the value for `Cc1ccc(C(C)(C)C)cc1` was “inactive”.

On to `CCO[Si](CCCNC(N)=O)(OCC)OCC`, for which the Potency entry is “inactive”. Still for that read-out and setting: the value for `OC[C@H]1O[C@@H]2O[C@H]3[C@H](O)[C@@H](O)[C@@H](O[C@H]4[C@H](O)[C@@H](O)[C@@H](O[C@H]5[C@H](O)[C@@H](O)[C@@H](O[C@H]6[C@H](O)[C@@H](O)[C@@H](O[C@H]7[C@H](O)[C@@H](O)[C@@H](O[C@H]1[C@H](O)[C@H]2O)O[C@@H]7CO)O[C@@H]6CO)O[C@@H]5CO)O[C@@H]4CO)O[C@@H]3CO` was “inactive”; that for `CC1(C)O[C@@H]2C[C@H]3[C@@H]4C[C@H](F)C5=CC(=O)C=C[C@]5(C)[C@@]4(F)[C@@H](O)C[C@]3(C)[C@]2(C(=O)CO)O1` was “inactive”; that for `CCCCCCCC/C=C\CCCCCCCC(=O)O` was “inactive”.

As to `CN(C)C`, the Potency result was “inactive”. Same read-out and setting: the value for `CCC(Cc1c(I)cc(I)c(N)c1I)C(=O)O` (centres undefined) was 8.11 µM [inconclusive] (active) and 5.32 µM [activator] (active). Regarding `Cc1ccc([N+](=O)[O-])c(C)c1`, the Potency entry is “inactive”. The same measure, in the same setting: to `O=C1CCc2ccccc2O1` belongs “inactive”. As to `[Na+]`, the Potency result was “inactive”.

Consider `C1COCCN1`, for which the “activation” value was -2.17%. `Nc1cc(Cl)c(N)c(Cl)c1`: the Potency result was “inactive”. The same measure, in the same setting: the value for `CC(C)(C)c1cccc(C(C)(C)C)c1O` was “inactive”; that for `C=CCNCC=C` was “inactive”. In the case of `FC(F)(F)C(Cl)Br` (centres undefined), the Potency entry was “inactive”. The same measure, in the same setting: to `CCCCCC1C(=O)CCC1CC(=O)OC` (centres undefined) belongs “inactive”; to `NCCOCCO`, “inactive”. Still for that read-out and setting: the value for `CNC[C@H](O)c1ccc(O)c(O)c1` was “inactive”; that for `NCCS(=O)(=O)O` was “inactive”. Regarding `Cc1ccc(S(=O)(=O)O)cc1C`, the Potency result was “inactive”. As for `CC1(C)C(C=C(Cl)Cl)C1C(=O)OCc1cccc(Oc2ccccc2)c1` (centres undefined), the Potency result is “inactive”. `Cc1ccc(N)c([N+](=O)[O-])c1`: the “activation” value was -2.5%. Turning to `O=C(O)c1cc(=O)[nH]c(=O)[nH]1`, the Potency result is “inactive”.
